A selection: hits, their analogues and other compounds. The true share with any hit is near 1.1%.
NCOA1 inh = SRC1 coactivator transcriptional activity inhibitors, primary screen, cell-based, luminescence | 360,000 compounds, 0.12% hits | inhibition, % at 3.6 µM | AID 588354, 2011 | Nuclear receptor coactivator 1 (Homo sapiens), Q15788 | HEK293 GAL4-SRC1 luciferase reporter;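 active means inhibition above the campaign mean plus 3 SD, with each screening campaign given its own cutoff, cut at about 60% in these data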;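 further: 0% = DMSO treated cells and 100% = gossypol at 36 µM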
NR2F2 inh = NR2F2 transcriptional activity inhibitors, primary screen, cell-based, luciferase reporter, HEK293T, luminescence; COUP transcription factor 2 (Homo sapiens), P24468; HEK293T NGFI-A luciferase reporter; inhibition, % at 8.6 µM; 370,000 compounds, 0.7% hits; AID 686940, 2013;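 active means inhibition above a per-plate cutoff, mean inhibition of test wells between control levels plus 3 SD, cut at about 38% in these data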;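 further: cells cotransfected with COUP-TFII expression vector driving the NGFI-A reporter; 0% = median of COUP-TF2 test wells and 100% = reporter-only cells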
Target sequence (P24468 whole entry, looked up): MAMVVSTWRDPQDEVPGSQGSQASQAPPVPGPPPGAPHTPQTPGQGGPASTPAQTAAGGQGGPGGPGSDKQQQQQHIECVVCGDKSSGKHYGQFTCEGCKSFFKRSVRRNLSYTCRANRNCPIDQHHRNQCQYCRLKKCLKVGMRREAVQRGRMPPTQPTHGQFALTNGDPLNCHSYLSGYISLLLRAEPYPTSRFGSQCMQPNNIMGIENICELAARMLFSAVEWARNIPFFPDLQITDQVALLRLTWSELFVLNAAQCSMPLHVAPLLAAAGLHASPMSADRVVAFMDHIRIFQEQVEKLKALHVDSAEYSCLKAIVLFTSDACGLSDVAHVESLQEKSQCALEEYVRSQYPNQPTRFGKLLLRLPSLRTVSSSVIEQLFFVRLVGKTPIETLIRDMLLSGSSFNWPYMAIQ
LRH-1 inv ag = LRH-1 (NR5A2) inverse agonists, primary screen, cell-based, luminescence, HEK293T, StAR-luciferase reporter. 360,000 compounds, 0.13% hits. LRH-1 transfected, 24 h. AID 602396, 2012. inhibition, % at 3.6 µM;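 active means inhibition above the mean inhibition of all tested compounds plus 3 SD, cut at about 73% in these data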;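 further: 0% = DMSO wells and 100% = reporter-only cells lacking LRH-1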
GalR3 antagonist = GalR3 antagonists in HEK293 cells, primary screen, cell-based, fluorescence readout; Galanin receptor type 3 (Homo sapiens), O60755; 360,000 compounds, 0.44% hits; inhibition, % at 3 µM; HEK293 GalR3-CNG cAMP membrane potential fluorescence; galR3 body fused to GalR1 C-terminus;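 active means inhibition above the screen-wide average plus 3 SD, cut at about 13% in these data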;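 further: forskolin and galanin both at EC90 stimulate the cells; cAMP rise reported by CNG channel membrane potential dye signal; 0% = forskolin plus galanin with DMSO and 100% = forskolin alone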
Target sequence (O60755 1-299 limits assumed): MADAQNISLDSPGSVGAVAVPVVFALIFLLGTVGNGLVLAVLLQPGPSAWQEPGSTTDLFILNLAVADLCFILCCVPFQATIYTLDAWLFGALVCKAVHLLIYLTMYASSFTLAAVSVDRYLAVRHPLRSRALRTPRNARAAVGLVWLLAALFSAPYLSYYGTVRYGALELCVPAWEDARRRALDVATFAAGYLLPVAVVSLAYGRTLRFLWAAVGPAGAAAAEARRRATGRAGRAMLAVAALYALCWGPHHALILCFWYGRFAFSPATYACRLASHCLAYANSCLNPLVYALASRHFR
NCOA3 inh = SRC3 coactivator transcriptional activity inhibitors, primary screen, cell-based, luminescence; Nuclear receptor coactivator 3 (Homo sapiens), Q9Y6Q9; HEK293 GAL4-SRC3 luciferase reporter; inhibition, % at 3.6 µM; 360,000 compounds, 0.17% hits; AID 588352, 2011;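 active means inhibition above a per-campaign cutoff, the mean of all compounds plus 3 SD, cut at about 60% in these data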;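 further: 0% = DMSO-treated cells and 100% = gossypol-treated cells at 36 µM; higher means less SRC3-driven luciferase light from the GAL4 reporter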
NCOA2 inhibitor = inhibition of GAL4-SRC2 driven luciferase reporter, primary screen, SRC2 inhibitor project, cell-based, luminescence; Nuclear receptor coactivator 2 (Homo sapiens), Q15596; HEK293 GAL4-SRC2 luciferase reporter; inhibition, % at 9 µM; 370,000 compounds, 0.17% hits; AID 651957, 2012;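 active means inhibition above the mean inhibition of all tested compounds plus 3 SD, set per campaign, cut at about 52% in these data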;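 further: 0% = DMSO treated cells and 100% = cells given Gossypol at 36 µM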
GalR3 conf = GalR3 antagonist hit confirmation, cell-based, fluorescence, triplicate; 1,600 compounds, 59% hits; inhibition, % at 3 µM; HEK293 GalR3 CNG cAMP biosensor, membrane potential fluorescence; galR3 fused to GalR1 carboxy tail; challenged with forskolin and galanin at EC90; shares compounds with GalR3 antagonist;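 active means inhibition above the primary screen's cutoff, the mean inhibition of all screened compounds plus 3 SD, cut at about 13% in these data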;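 further: 0% = forskolin plus galanin and 100% = forskolin alone with DMSO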
CNG parental = nonspecific cAMP agonists in parental HEK-CNG cells, counter-screen for GalR3 antagonist project, cell-based, fluorescence, high throughput; 1,600 compounds, 10% hits; activation, % at 3 µM; HEK293-CNG parental cells, cAMP membrane potential fluorescence; normalised: DMSO wells 0%, forskolin wells 100%; shares compounds with GalR3 antagonist; AID 652268, 2013; in the data active means activation above about 1.3%
Gal4-VP16 ctr = Gal4-VP16 luciferase reporter inhibitors, counter-screen for COUP-TFII antagonist project, cell-based, luminescence, HEK293. shares compounds with NR2F2 inh. inhibition, % at 8.5 µM. 2,500 compounds, 25% hits. AID 687007, 2013; in the data active means inhibition above about 13%
COUP-TFII conf = NR2F2 transcriptional activity inhibitors, confirmation, cell-based, luciferase reporter, HEK293, triplicate. shares compounds with NR2F2 inh. HEK293 NGFI-A luciferase reporter, luminescence. 2,500 compounds, 45% hits. inhibition, % at 8.5 µM;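 active means mean inhibition over three repeats above a set limit taken from the earlier primary screen, cut at about 38% in these data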;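 further: 100% = cells given the luciferase reporter alone without the COUP-TF2 vector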
* hit, by the source's call; nt = no result given.

SMILES | NCOA1 inh | NR2F2 inh | LRH-1 inv ag | GalR3 antagonist | NCOA3 inh | NCOA2 inhibitor | GalR3 conf | CNG parental | Gal4-VP16 ctr | COUP-TFII conf
COc1ccc(CCNc2c(C)c(C)nc3ncnn23)cc1 | 31 | 66* | 44 | 90* | 27 | 16 | 90* | 0 | -2 | 52*
O=C(Nc1nncs1)c1cc2c(s1)CCC2 | -99 | -37 | -68 | -9 | -55 | -81 | nt | nt | nt | nt
CN(C)S(=O)(=O)N1CCC(Oc2cccc(C(=O)NC3CCCCC3)c2)CC1 | 34 | 57* | 18 | 14* | 15 | 36 | 62* | 0 | -4 | 40*
CCc1nc(C)cn1S(=O)(=O)c1cc(C)c(OC)c(C)c1C | -3 | 49* | -5 | 26* | 14 | 24 | 82* | 1 | 7 | 40*
CCCCN1C[C@@H](COCc2ccccc2)Oc2cc(F)ccc2S1(=O)=O | nt | 5 | nt | nt | nt | 35 | nt | nt | nt | nt
C/C(=N\NC(=O)CSc1nnc(-c2ccccc2)n1-c1ccc(C)cc1)c1ccc(-c2ccccc2)cc1 | nt | -17 | nt | nt | nt | 2 | nt | nt | nt | nt
CCCCCCCCN1C(=O)[C@@H](CC(=O)NCCCN2CCCC2=O)C[C@@]2(C(=O)OC)C1=C[C@H](C(C)(C)C)O[C@@H]2C | nt | 9 | nt | -7 | nt | -4 | nt | nt | nt | nt
Cc1cc(CN(C)C(=O)c2cc(COc3ccc4ncccc4c3)on2)on1 | -5 | 55* | 22 | 37* | 17 | 8 | 69* | 0 | 2 | 43*
COc1cccc(S(=O)(=O)NCc2ccc(C(=O)Nc3ccc(Cl)c(Cl)c3)cc2)c1 | 9 | 64* | 13 | 17* | -11 | -7 | 55* | -2 | -9 | 23
COC(=O)[C@]12C[C@H](CC(=O)NCCCN3CCCC3=O)C(=O)N(Cc3ccc(Cl)cc3Cl)C1=C[C@H](COCc1ccccc1)O[C@@H]2C | nt | 7 | nt | nt | nt | -8 | nt | nt | nt | nt
COC(=O)[C@]12C[C@H](CC(=O)NCc3ccc(C)o3)C(=O)N(Cc3ccc4c(c3)OCO4)C1=C[C@H](C(C)(C)C)O[C@@H]2C | nt | 1 | nt | -8 | nt | -8 | nt | nt | nt | nt
C#Cc1ccc(NC(=O)C2(C)CCN2C(=O)Cc2ccc(C(C)(C)C)cc2)cc1 (stereo unspecified) | 10 | 61* | 42 | 27* | 8 | 21 | 94* | 0 | 3 | 43*
Cc1nn(-c2ccc(NC(=O)c3ccncc3)cc2)c(C)c1Cl | 23 | 67* | 29 | 75* | -10 | 8 | 109* | 0 | -6 | 58*
CCN1/C(=C/c2ccc3cc(C)ccc3[n+]2CC)Sc2ccccc21 | 65* | 86* | 96* | 38* | 55 | -30 | 45* | 12* | 1 | 79*
O=C(Nc1ccc(F)cc1)c1ccc(CN2CCc3ccccc3C2)cc1 | 20 | 45* | 15 | 103* | -2 | 19 | 104* | 0 | -41 | 34
CCn1nc(C)c(CNC(=O)c2ccc(OC3CCN(Cc4ccccn4)CC3)cc2)c1C | -1 | 58* | 27 | 97* | 26 | 8 | 103* | 0 | 16* | 66*
COc1ccc(N2CCN(CCCNC(=O)Cc3ccc(C(F)(F)F)cc3)CC2)cc1 | nt | -16 | nt | nt | nt | -5 | nt | nt | nt | nt
Cc1nc2ccccc2cc1OCc1ccc(Cl)cc1 | -15 | 50* | 11 | 94* | -4 | -1 | 94* | 1 | -61 | 29
CC(=O)OC[C@]12CC[C@H]3[C@@](C)(CC[C@H]4C(C)(C)CCC[C@]34C)[C@@H]1CC(C1=CC(=O)OC1O)O2 (stereo partly specified) | 80* | 82* | 103* | 30* | 85* | 80* | 44* | 1.8* | 93* | 105*
COc1ccc(CNC(=O)Cc2nn(C)c(=O)c3ccccc23)cc1 | 10 | 49* | 22 | 34* | 14 | 11 | 29* | 0 | 4 | 24
CC(C)N1Cc2nnn(Cc3ccccc3)c2-c2ccccc2S1(=O)=O | nt | 3 | nt | nt | nt | 11 | nt | nt | nt | nt
COc1ccc(CCNc2ccc(N3C(=O)CC(C)C3=O)cc2[N+](=O)[O-])cc1OC (stereo unspecified) | 8 | 55* | 36 | 59* | 21 | 29 | 104* | -1 | -5 | 24
COC(=O)[C@]12C[C@H](CC(=O)NCc3ccc(C)o3)C(=O)N(CCc3ccc(OC)c(OC)c3)C1=C[C@H](C(C)C)O[C@@H]2C1CC1 | nt | -5 | nt | nt | nt | -6 | nt | nt | nt | nt
CCCCCCCCN1C(=O)[C@@H](CC(=O)NCc2ccc(OC)c(OC)c2)C[C@@]2(C(=O)OC)C1=C[C@H](C(C)C)O[C@@H]2C1CC1 | nt | 16 | nt | nt | nt | 12 | nt | nt | nt | nt
CCC(C)NC(=O)CNc1nnnn1-c1ccccc1 (stereo unspecified) | nt | -15 | nt | nt | nt | 14 | nt | nt | nt | nt
SMILES | NCOA1 inh | NR2F2 inh | LRH-1 inv ag | GalR3 antagonist | NCOA3 inh | NCOA2 inhibitor | GalR3 conf | CNG parental | Gal4-VP16 ctr | COUP-TFII conf
O=C(Nc1cccc(Br)c1)c1ccc(CN2CCc3ccccc3C2)cc1 | 10 | 53* | 30 | 85* | 0 | 22 | 107* | 0 | -24 | 32
COCCCNC(=O)[C@@H](Cc1ccccc1)NC(=O)[C@H]1O[C@@H](n2ccc(=O)[nH]c2=O)[C@H](O)[C@@H]1O | nt | 0 | nt | -7 | nt | -18 | nt | nt | nt | nt
COCC(C)n1c(-c2ccc3c(c2)NC(=O)CO3)csc1=Nc1ccc(OC(F)F)cc1 (stereo unspecified) | 20 | 48* | 39 | 31* | 24 | 28 | 92* | -1 | 16* | 56*
O=C(CCc1ccccc1-c1ccccc1CCNC(=O)c1ccccc1)NCc1ccccc1 | nt | -12 | nt | nt | nt | -10 | nt | nt | nt | nt
O=C1N2Cc3ccccc3C2CS(=O)(=O)N1Cc1ccccc1 (stereo unspecified) | nt | -14 | nt | nt | nt | -51 | nt | nt | nt | nt
COc1cc(OC)cc(-c2c(C#Cc3ccsc3)c3cc(-c4ccc(C(N)=O)cc4)ccc3n2C)c1 | 10 | 7 | -18 | nt | 0 | -20 | 4 | 0 | nt | nt
